High-throughput results (PubChem BioAssay)
Vaccinia mCherry – qHTS for Stage-Specific Inhibitors of Vaccinia Orthopoxvirus: mCherry Reporter Primary qHTS | AID 720579, 2013 | hit rate 0.63% among 310,000 | Vaccinia virus mCherry reporter infection, fluorescence | Potency, µM (series often up to 36.5 µM), for the others: at the top dose activity change, negative = inhibition, hits mostly inhibitors; calls by dose curve; tested in A549 cells; further: nearly all actives have a fitted effect of over 35% in size
VACV Venus inh – qHTS for Stage-Specific Inhibitors of Vaccinia Orthopoxvirus: Venus Reporter Primary qHTS | Vaccinia virus Venus reporter expression, fluorescence | Potency, µM (highest dose often 36.5 µM), for inactives: top-dose activity change, negative = inhibition, hits mostly inhibitors | hit rate 0.46% among 330,000; calls by dose curve; tested in A549 cells; further: nearly all actives have a fitted effect of over 30% in size
HCV inhibitor – qHTS Assay for Inhibitors of Hepatitis C Virus (HCV); AID 651820, 2012; Potency, µM (highest dose often 41.8 µM), for the others: at the top dose activity change, negative = inhibition, hits mostly inhibitors; hit rate 3.4% among 340,000; Huh7.5.1 HCVcc-Cre infection, luciferase reporter, 44 h; active means well fitted inhibition curve with a large enough effect; inconclusive means small, poorly fitted or top-dose-only effect, or another doubt; inactive means no such curve, though single readings can be large or run the other way
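Reporter virus HCVcc-Cre (~0.5 moi) infects cells exposed to compound; seeding density 1,000 cells/well with 4 h settling beforehand. Luminescence, 15 sec read, taken 44 h post-infection following a 15 min RT substrate incubation.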
Numbers without * were called inactive; i = inactive; u = inconclusive; x = no result given; [ ] = another dose, or the depositor's remark. Shown are actives, neighbours in structure and some others; about 3.3% of the full set was active somewhere. On the % scale 0 is the no-effect control and ±100 the full control effect; potency means the concentration at half of the fitted maximal effect.

SMILES	Vaccinia mCherry	VACV Venus inh	HCV inhibitor
O=C(NCCN1CCC(n2c(=O)[nH]c3ccccc32)CC1)c1ccc(OC(F)(F)F)cc1	-1%	2%	x
COc1ccc(-c2nc(-c3ccccc3)c(-c3ccc(O)cc3)[nH]2)cc1	u	-22%	x
CC1(C(=O)NCc2ccco2)Cc2c(-c3ccc(C(N)=O)cc3)ccnc2O1 (stereo not drawn)	-5%	u	x
Cc1ccc(C)c(OCCC(=O)Nc2ccc(S(=O)(=O)N3CCCC3)cc2)c1	x	x	8.9µM*
CC(C)c1ccc(OCC(=O)Nc2ccc3oc(=O)ccc3c2)cc1	7%	5%	u
Cc1ccc(C2=NN(C(=O)CCl)C(c3ccco3)C2)o1 (stereo not drawn)	-29%	-6%	8.9µM*
COc1ccc(C(=O)NNC(=O)c2ccc3ccccc3c2)cc1	i	-9%	13%
O=S(=O)(Nc1cccc(-c2cn3cccnc3n2)c1)c1ccccc1	-7%	-13%	1%
CC1COCC(C)N1C1=C(Cl)C(=O)c2ccccc2C1=O (stereo not drawn)	-7%	-2%	11µM*
O=C(Nc1cccc(C(F)(F)F)c1)C1CCN(S(=O)(=O)c2cccnc2)CC1	x	x	-2%
CC(C(=O)NC1CCCC1)n1c(-c2ccccn2)nc2ccccc21 (stereo not drawn)	17%	-2%	x
C[n+]1c(-c2ccccc2)c2cc(N)ccc2c2ccc(N)cc21	u	126%	2.5µM*
O=C1NC2(CCCCC2)N(C(=O)c2ccccc2)C2=C1CCCC2	x	x	3.2µM*
O=C(Nc1ccc2c(c1)OCCO2)c1cc2sccc2n1Cc1ccc(F)cc1	-10%	-14%	u
Cc1ccc(Oc2ccccc2NC(=O)C2=COCCO2)cc1	-16%	-14%	2%
COc1cc(NC(=O)C2=C(N3CCOCC3)/C(=C/c3ccc(Cl)cc3)CC2)cc(OC)c1OC	i	-6%	17%
Cc1cc(O)ccc1Nc1nc(-c2cccnc2)cs1	u	u	-2%
Cc1ccc(C)c(NC(=O)CSc2nncn2C)c1	x	x	7%
Cc1c(Cc2ccc3c(c2)OCO3)sc(NC(=O)c2ccc3ccccc3c2)c1C(N)=O	-19%	-15%	u
Cc1ccc(F)cc1NC(=O)N1CCN(c2ccnc3cc(Cl)ccc23)CC1	x	x	3.5µM*
N#Cc1cccc(NC(=O)CSc2ccc3c4c(cccc24)C(=O)c2ccccc2-3)c1	-15%	18%	8.9µM*
C=C(C)CSc1cc(C)c(C#N)c2nc3ccccc3n12	i	-3%	11µM*
CCOc1cc(/C=N/O)ccc1OCc1ccc([N+](=O)[O-])cc1	-2%	-28%	u
Cc1ccc(-c2cnco2)cc1	x	x	7%
CCOc1ccc(CCNC(=O)c2cnc(C)cn2)cc1OCC	x	x	-8%
SMILES	Vaccinia mCherry	VACV Venus inh	HCV inhibitor
Cc1ccc(C)c(CN2C(=O)c3ccccc3S(=O)(=O)c3ccc(C(=O)N4CCOCC4)cc32)c1	-4%	-6%	x
CCOc1cc(N2CCOCC2)c(OCC)cc1NC(=O)COC(=O)CCOc1ccc(C(C)(C)C)cc1	i	-12%	12%
CCOC(=O)c1c(-c2ccccc2)oc2ccc(OCC(O)CNCCN(C)C)cc12 (stereo not drawn)	11µM*	u	u
OC(c1cc(-c2cccc(Cl)c2)nc2ccccc12)C1CCCCN1 (stereo not drawn)	u	-21%	u
CCOC(=O)N1CCC(n2c(SCC(=O)N3CCC(C)CC3)nc3ccccc3c2=O)CC1	x	x	13µM*
CCc1nn(C(C)C(=O)NC2CCCCCC2)c(=O)c2cc3occc3n12 (stereo not drawn)	-5%	1%	10µM*
COc1ccc(S(=O)(=O)N2CCCCCC2)cc1C(=O)N(C)Cc1ccc(C(C)(C)C)cc1	u	-28%	14µM*
CC1CCN(c2ccccc2NC(=O)c2ccc(C#N)cc2F)CC1	-6%	-12%	10µM*
c1ccc2sc(NCC3CCCO3)nc2c1 (stereo not drawn)	i	-6%	3%
CN(C)c1ccc(CNc2ncc(Br)cc2Br)cc1	-21%	-15%	-8%
O=C(CNC(=O)c1ccccc1)OCC(=O)N1N=C(c2ccc(Cl)cc2)CC1c1ccco1 (stereo not drawn)	x	x	23%
CCOC(=O)C1=CCN(S(=O)(=O)c2ccc(C)cc2)C1c1ccccc1F (stereo not drawn)	i	-10%	x
Cc1cc(C)c(C#N)c(SCCS(=O)(=O)Cc2ccc(Cl)cc2)n1	-18%[1.46 µM]	-17%	-19%
CC(=O)Nc1scc(-c2ccccc2)[n+]1-c1ccc(C)cc1	-4%	-8%	u
O=C(Nc1cccc(F)c1)C1CCN(S(=O)(=O)c2ccc3[nH]c4c(c3c2)CCCCC4)CC1	-24%	u	x
Cc1nn(-c2ccccn2)c(C)c1Oc1ccccc1O	-11%	-7%	-29%
Cc1cc(C)nc(-c2cccc3c2OC(CNC(=O)C2CCOC2)C3)n1 (stereo not drawn)	-8%	-4%	x
Cc1ccc(C)c(C(=O)N2CCC(c3nc4c(nnn4Cc4ccccc4)c(=O)[nH]3)CC2)c1	-9%	-9%	x
Cc1cc(OCC(=O)Nc2sc3c(c2C#N)CC(C)(C)NC3(C)C)c(C(C)C)cc1Cl	x	x	3.2µM*
Cc1cc2c(NCCc3ccccc3)ncnc2s1	-14%	-5%	5.6µM*
CCOc1cc(CNCCSc2nnnn2C)cc(Cl)c1OCc1ccc(Cl)cc1	0%	-24%	x
Cc1nn(Cc2ccccc2)c(C)c1NC(=O)c1cc(C(C)C)on1	-11%	-8%	x
CCn1cc(C(=O)N2CCN(c3cccc(Cl)c3)CC2)c(=O)c2cc(S(=O)(=O)N3CCC(C)CC3)ccc21	u	-17%	x
Cn1nc(-c2ccc(OCC(=O)N3CCN(Cc4ccccc4)CC3)cc2)c2ccccc2c1=O	-14%	u	6.3µM*
CC1CN(S(=O)(=O)c2cccc(C(=O)N(CCc3ccccc3)Cc3ccccc3)c2)CC(C)O1 (stereo not drawn)	-8%	-24%	u
SMILES	Vaccinia mCherry	VACV Venus inh	HCV inhibitor
Cc1c(C(=O)N(C)CC2CCCN(C)C2)cnn1-c1nccc(-c2ccco2)n1 (stereo not drawn)	-16%	-9%	x
CC1CC1C(=O)Nc1nc(-c2ccc(Cl)s2)cs1 (stereo not drawn)	u	-24%	u
Cc1ccc2nc(N3CCN(S(=O)(=O)c4ccc5c(c4)OCCO5)CC3)c(C#N)cc2c1	x	x	14µM*
CCN(c1ccccc1)S(=O)(=O)c1ccc(OC)c(NC(=O)C2CCC2)c1	-5%	-23%	-15%
O=C(Nc1ccccc1)Nc1cccc(C(F)(F)F)c1	-10%	-15%	u
COc1cccc(-c2ncc3ccccc3c2COC(=O)N2CCCCC2)c1	-17%	-20%	u
CN(Cc1ccccc1N1CCCC1)C(=O)c1cc2ccccc2o1	-8%	-11%	u
Cc1ccccc1C(=O)NC(C)c1nnc2n1CCN(Cc1ccccc1F)CC2 (stereo not drawn)	i	0%	x
Cc1nc(NC(=O)c2ccc(OCC(C)C)cc2)sc1Cc1ccc2c(c1)OCO2	i	-28%	14µM*
CCOc1ccc(CNS(=O)(=O)c2ccc(-c3coc(C)n3)cc2)cc1OC	-17%	-7%	x
CCc1ccc(/C=N/NC(=O)c2cc(-c3ccccc3OC)nc3ccccc23)s1	-17%	-8%	-22%
